About 2,000 (36%) of roughly 5,500 compounds were called active. Inconclusive results (about 18%) are left out. Rule as the data show it: active = normalized growth mostly below about 0.91 (no sharp cut-off); inconclusive = no clear call, values can overlap the other calls; inactive = mostly above about 0.92. The list shows a part of the results.
Test: chemical genetic growth profiling, strain panel (AID 1159580);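 also: tested at 20 µM; growth read once vehicle control cultures reached saturation at 30 °C; 1 = growth at the plate median or of vehicle wells; lower values mean less growth of the strain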
Details: S. cerevisiae deletion strains, growth OD

Measured: normalized growth

Cc1[nH]c(=O)c(C#N)cc1-c1ccncc1
inactive: locus YAL013W, strain DEP1, active compounds read low 1.02 | locus YAL040C, strain CLN3, active compounds read low 1 | locus YCL061C, strain MRC1 (second series), active compounds read low 1.01 | locus YDR363W, strain ESC2, active compounds read low 1.04 | locus YER002W, strain NOP16, active compounds read low 0.997 | locus YGR078C, strain PAC10, active compounds read low 1.01 | locus YMR263W, strain SAP30, active compounds read low 1.01 | locus YMR307W, strain GAS1, active compounds read low 1.01 | locus YNL153C, strain GIM3, active compounds read low 1.01 | locus YNL175C, strain NOP13, active compounds read low 1.01 | locus YNL197C, strain WHI3, active compounds read low 1.01 | locus YNL224C, strain SQS1, active compounds read low 1.01 | locus YNL322C, strain KRE1, active compounds read low 1.01 | locus YOR083W, strain WHI5 (second series), active compounds read low 1.01 | locus YPL241C, strain CIN2, active compounds read low 0.998
